Each structure is given as a SMILES string. Compounds without any hit were thinned out: in the full panel of roughly 83,000, 20% have a hit.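 Each cell line was grown in a 96-well plate and treated with one concentration of compound for 48 hours. Values below 10 were considered active.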 Values without a mark were called inactive. Calls of active or inactive are those of the source.

The assay has as its system MALME-3M melanoma. Put plainly: NCI-60 one-dose screen, 48 h (100 = growth as untreated, 0 = no growth, -100 = all killed). The note with it: 10 µM unless noted.
Regarding `CC(C)(C)c1ccc(Cn2cc(CSc3nc4ccccc4s3)nn2)cc1`, the growth is 94%.

Regarding `CCN1CCN(Cc2ccc(Cc3ncc(F)c(-c4cc(F)c5nc(C)n(C(C)C)c5c4)n3)nc2)CC1`, the growth was 65.9%.

Take `CC(=O)NCC(=O)N1[C@@H]2CC[C@H]1c1ccc(Nc3ncc(C(F)(F)F)c(NC4CCC4)n3)cc12`: the growth was 46.3% [2.5 µM].

With `O=C(NOCCO)c1cc(CN2OCCCC2=O)c(F)c(F)c1Nc1ccc(I)cc1F`, the growth is -2.48% (active).

Consider `CC(C)CC(=O)Nc1n[nH]c2c1CN(C(=O)C1CCN(C)CC1)C2(C)C`, for which the growth was 34.9%.

As for `Cc1ccc(N)cc1CN1C(=O)c2ccccc2C1=O`, the growth was 101%.

Turning to `COCc1c(-c2ccc(NC(=O)Nc3cc(C(F)(F)F)ccc3F)c(F)c2)c2c(N)ncnn2c1CN1CCOCC1`, the growth was -37% (active).

With `O=C(CNc1nc2ccccc2s1)Nc1ccc(-c2nc3ccccc3s2)cc1`, the growth was 98.1%.

Consider `N#CC[C@H](C1CCCC1)n1cc(-c2ncnc3[nH]ccc23)cn1`, for which the growth is 97%.

For the molecule `C=CC(=O)Nc1cc2c(Nc3ccc(F)c(Cl)c3)ncnc2cc1C#CC(C)(C)N1CCN(C)CC1`, the growth was -85.3% (active).

As to `CC(=O)C1=C(C)NC(SCc2nnc(-c3ccc(C)cc3)o2)=NC1c1ccc(F)cc1` (centres undefined), the growth was 98%.

As to `CNC(=O)c1ccc(Nc2ncc(C(F)(F)F)c(NCc3nccnc3N(C)S(C)(=O)=O)n2)cc1`, the growth is -1.87% (active).

Regarding `C/C=C/C=N/NC(=S)Nc1ccccc1`, the growth was 96.5%.

In the case of `COc1cc(N2CCC(N(C)C)CC2)ccc1Nc1ncc(Cl)c(Nc2ccccc2P(C)(C)=O)n1`, the growth is 32%.

For the molecule `CN1CCN(CCCOc2cccc3nc(Nc4ccc(Cl)c(C(F)(F)F)c4)ccc23)CC1`, the growth was 34.1%.

For `C#Cc1cccc(Nc2ncnc3cc(OC)c(OCCCCCCC(=O)NO)cc23)c1`, the growth is 2.19% (active).

In the case of `Cc1ccc(-n2nc(C(C)(C)C)cc2NC(=O)NCc2cc(F)ccc2Oc2ccc3c(cnn3CCO)c2)cc1`, the growth is -6.23% (active).

Regarding `Cn1ccnc1C(=O)/C=C/c1ccc(CC(=O)Nc2ccc(Br)cc2)cc1`, the growth is 75.5%.

Take `Cc1[nH]n(C(N)=S)c(=O)c1N=Nc1ccc(S(=O)(=O)Nc2ccncn2)cc1`: the growth was 137%.

Turning to `Cc1[nH]c(/C=C2\C(=O)Nc3ccc(F)cc32)c(C)c1C(=O)NC[C@H](O)CN1CCOCC1`, the growth is -7.48% (active).

As to `Cn1ncc(Cl)c1-c1cc(C(=O)N[C@H](CN)Cc2cccc(F)c2)sc1Cl`, the growth is -73.8% (active).

As for `Cn1cc(-c2ncnc3ccc(-c4cnc(Cl)c(NS(C)(=O)=O)c4)cc23)c2ccccc21`, the growth is -13.6% (active).

For the molecule `O=[N+]([O-])c1cc(Br)cc2c1[nH]c1ccc(Br)cc12`, the growth was 66.3%.

Regarding `COc1ccc2c(OCc3nnc4ccc(-c5ccccc5)nn34)ccnc2c1`, the growth was 97.8% [2.5 µM].

With `CC(=O)O[C@]1(C)C[C@H](O)[C@]2(O)C=CO[C@H](O[C@@H]3O[C@H](CO)[C@@H](O)[C@H](O)[C@H]3O)[C@@H]21`, the growth is 97.5%.

`COc1cc2cc(NCc3ccc(F)cc3)nc(C)c2cc1OC`: the growth was 87.7%.

In the case of `O=C(Nc1nc2cccc(-c3ccc(CN4CCS(=O)(=O)CC4)cc3)n2n1)C1CC1`, the growth was 105%.

On to `N#Cc1c(-c2ccc(Cl)cc2)csc1NC(=O)Nc1cccc(C(F)(F)F)c1`, for which the growth was 14.8%.

On to `O=C(c1ccc(/C=C/c2n[nH]c3ccccc23)cc1)N1CCNCC1`, for which the growth is 10.4%.

With `Cc1cnc(Nc2ccc(OCCN3CCCC3)cc2)nc1Nc1cccc(S(=O)(=O)NC(C)(C)C)c1`, the growth was -34.1% (active).

As for `CO[C@H]1C[C@@H]2CC[C@@H](C)[C@@](O)(O2)C(=O)C(=O)N2CCCC[C@H]2C(=O)O[C@H]([C@H](C)C[C@@H]2CC[C@@H](OCCO)[C@H](OC)C2)CC(=O)[C@H](C)/C=C(\C)[C@@H](O)[C@H](OC)C(=O)[C@H](C)C[C@H](C)\C=C/C=C/C=C/1C`, the growth was 36.6%.

Consider `COc1cc(F)c(F)c(Nc2ccc(I)cc2F)c1NS(=O)(=O)C1(C[C@H](O)CO)CC1`, for which the growth was 0.42% (active).

Regarding `Nc1ccc(S(=O)(=O)O)c2cc(S(=O)(=O)O)cc(O)c12`, the growth is 109%.

Regarding `COc1cc2ncnc(Nc3ccc(F)c(Cl)c3)c2cc1NC(=O)/C=C/CN1CCCCC1`, the growth is -80.7% (active).

As to `COc1ccc(C(=O)N2c3ccccc3Sc3ccccc32)c(F)c1`, the growth was 46.6%.

For the molecule `O=S1(=O)OC(c2ccc(O)c(Cl)c2)(c2ccc(O)c(Cl)c2)c2ccccc21`, the growth is 114%.

As for `C[C@H](NC(=O)c1c(N)nn2cccnc12)c1cc2cccc(C#Cc3cnn(C)c3)c2c(=O)n1-c1ccccc1`, the growth is 50.1%.

As for `Cc1cc(O)cc(-c2c(-c3ccnc(-c4cccnc4)c3)cnn2C)c1`, the growth is 49.7%.

Regarding `CN1CCN(CCOc2cc(OC3CCOCC3)c3c(Nc4c(Cl)ccc5c4OCO5)ncnc3c2)CC1`, the growth was 98.3%.

(Values after PubChem BioAssay (NCI).)
